Test results from PubChem BioAssay AID1508600 (Functional Genomics Laboratory (NCATS/FGL), 2020).
The whole screen tested about 53,000 sequences, of which about 3,700 (7%) were called active.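 Rule for the calls: active = gene knockdowns whose robust z-score for IL-1 alpha signal is at least 2 or at most -2, so actives lie on both sides; inactive = the rest.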 The entries come from a sample that favours actives as a whole.

Assay: Components of the Cytosolic LPS Sensing Pathway: Gene Identification via Genome-wide siRNA Screen;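 note: robust z of the log signal after scaling to non-targeting control siRNA wells of the plate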
Settings: RAW264.7 macrophages, IL-1a HTRF, actives lie on both sides, screened at 100 nM (by protocol), cells primed 5 h with Pam3CSK4 first
Outline: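 RAW264.7; siRNA 100 nM final, RNAiMAX, 48h 37 degrees C; Pam3CSK4 5 h; LipidA + TransIT-TKO 24 h; IL-1a HTRF; CellTiter-Glo viability; robust z vs negative-control median.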

Row | Sequence | z-score
1 | GACAGAAAUAUAGACUCGATT against Ppp1r42 | -2.45 (active)
2 | GGACAUCUACACCAUUUGGTT against Mplkip | -2.11 (active)
3 | GGAUGAAAGCAAAGACAAGTT against Zscan21 | 2.63 (active)
4 | GGCAUUCUGUGAGACACAATT against Exosc10 | 0.389 (inactive)
5 | GGAAGUCUAUGGUUUUUAGTT against Csnk2b | 2.97 (active)
6 | GGUGCACUCUGUCAGUUCATT against Col27a1 | -0.352 (inactive)
7 | CGCAGGACGAUUAUGACGUTT against Pcdhb12 | 0.753 (inactive)
8 | GGAAGGAGGAAAAGUAGGUTT against Peli1 | -0.00852 (inactive)
9 | GGUAUCGACCACAGAUCAUTT against Plxnd1 | 1.77 (inactive)
10 | GGAUCACGUUUCAAACAUCTT against Mtmr12 | 0.296 (inactive)
11 | CGGUUAGAGCAUUAAGUUCTT against Lias | 0.817 (inactive)
12 | CGGAAAAGAUCCCUAUUGUTT against Adam5 | 0.373 (inactive)
13 | CCGGUAUUUAGGAACUGCCTT against Irak2 | -1.66 (inactive)
14 | GGAGACUGUAGACUUAAAGTT against Rnf25 | -1.24 (inactive)
15 | CCGGGAUGGAGAAUAAGCUTT against Fgfbp3 | -0.264 (inactive)
16 | GCAACCAUUUAAGAAGACCTT against Tnfrsf9 | -0.301 (inactive)
17 | GGACACAAAGAAGAAGAGGTT against Tarsl2 | 0.707 (inactive)
18 | GGGCUUUCUCCAAUCGUAATT against Gm4876 | 0.603 (inactive)
19 | GGAGCUGGAGAAGUUACUUTT against Amigo3 | 2.06 (active)
20 | CCCUGUAUAUAUGAUGACATT against Ldhd | -1.83 (inactive)
21 | GGAACCCUUUUCAAAAGAGTT against Bclaf3 | 0.112 (inactive)
22 | GGAAAGAGAAAAACAACCATT against Cngb3 | -0.522 (inactive)

Row | Sequence | z-score
23 | GGAUUUGUGUCCAUCGUGCTT against Olfr66 | 0.00905 (inactive)
24 | GGAGGAGAGGAGAAUAGCATT against Atp5k | -0.586 (inactive)
25 | GCUUCUCUACACCACAGACTT against Olfr796 | -0.0426 (inactive)
26 | GGGAUUAUAGGGCGCAUUGTT against Olfr685 | -1.01 (inactive)
27 | GGUACCUUAAACUCAUGAATT against Ifnb1 | 0.773 (inactive)
28 | CCGUGACGAGCUUGUGGUUTT against Ap3b2 | 0.788 (inactive)
29 | UACUUGUAGCCAUGGCUCUTT against Olfr685 | 0.334 (inactive)
30 | GGCGAUGAAGAAGUAAUUUTT against Appl2 | -1.2 (inactive)
31 | GGAAUACUGAAUUUAAGGATT against Olfr1416 | 1.25 (inactive)
32 | GGCUUAUGUCACCAACUUGTT against Pxdc1 | -0.533 (inactive)
33 | GGUGAAGAUUGAGAAGGAGTT against Aifm3 | -2.05 (active)
34 | GCAUGAGUUAUCAUAAUCATT against Itgb2 | 1.04 (inactive)
35 | GCCUUAAAAGACCUGACGUTT against Abca8b | 2.12 (active)
36 | GGCACUUAAGGAAAUUGGGTT against Bloc1s1 | -2.02 (active)
37 | CCCGGUUGUCUGGAUAUGATT against Map3k3 | -2.39 (active)
38 | GGUGCUAAAGUCAAAAAACTT against Fras1 | 0.218 (inactive)
39 | CGGUCAACAUCAAUGGUAATT against Gkn1 | -1.28 (inactive)
40 | CCUUGUGUAUGAAAUACUUTT against Taf1b | -0.282 (inactive)
41 | GGAAGAAGAAGACCAGGGATT against Parvb | -0.0188 (inactive)
42 | GAUGUACUUGAUAAAGCCUTT against Ugt2b37 | 3.68 (active)
43 | GGUUCUGGACUUCAUCCUCTT against Ocstamp | 1.42 (inactive)
44 | GGCCAUGAUUUACGACGACTT against C1qtnf4 | -1.22 (inactive)

Row | Sequence | z-score
45 | CCAGCAAAUAUCCUAGUAATT against Cdk19 | 0.111 (inactive)
46 | GGAACUACUACUCACCUAUTT against Trhr | -0.776 (inactive)
47 | GCCAAAGUGUGUGUUGAAGTT against Gng11 | -0.296 (inactive)
48 | GAAAUGCAAGACUCUGCACTT against 1700020L24Rik | -2.66 (active)
49 | CCCAGAAGAGGUUACAUUUTT against Cd200r4 | 0.0312 (inactive)
50 | GAUGUCCUUCACCUUUGCCTT against Atp5d | -1.9 (inactive)
51 | GGAUAAUCAUUCUUGUCACTT against Ptgfr | -0.736 (inactive)
52 | GGGCCAAUAGGAGUUCUUUTT against Tcf20 | 0.285 (inactive)
53 | GGUGGUGCCAAGAUGUUGUTT against Aste1 | 2.26 (active)
54 | GCCAAGAUCCCACCAGUUATT against Neurl1b | 0.639 (inactive)
55 | CCAGCCUUCAAUUGUGGUCTT against Scn1b | 0.672 (inactive)
56 | CCACUUCAGUAUUUGGCUUTT against Tas2r137 | -0.404 (inactive)
57 | GGGCAAACCUUCUAAACUATT against Ttpa | 0.505 (inactive)
58 | GGAAGACUUUGAAUACCACTT against Slc4a2 | 0.457 (inactive)
59 | GGAAGACCUAAACAACGGCTT against Dusp10 | -1.55 (inactive)
60 | GGAGAAUCUGGUCUGGGUATT against Septin4 | 1.04 (inactive)
61 | CGUACCAGAUGAGCUAAGUTT against Zfp513 | 2.56 (active)
62 | GGCUGAGAAUGCAAGAAUGTT against Krt32 | -0.446 (inactive)
63 | GCUCUUGUUAUUUACGUCGTT against Lgi1 | 0.478 (inactive)
64 | GCUUGGAAGGGACUUCAAUTT against Trp73 | 2.97 (active)
65 | CGAUAUUUAUCAUGAGUGCTT against Nlrp9c | -1.9 (inactive)
66 | GGAGUGUGUAUGGAAAAUATT against Tll1 | 0.0134 (inactive)

Row | Sequence | z-score
67 | CCUUCCUACCGGAGAAUGATT against Capn6 | -0.341 (inactive)
68 | GGUUUUCACUAUUUCAACUTT against Olfr187 | -1.06 (inactive)
69 | GCUACCAGGAUAGCGAAACTT against P2rx2 | 0.826 (inactive)
70 | GGCUGAACUGAUCCUGUACTT against Kcnh3 | -2.22 (active)
71 | CGAUAAGAACACCUAUAUUTT against Sf3b1 | -3.26 (active)
72 | GGAACUGGGAGACCUAUAATT against Angptl2 | -2.01 (active)
73 | GCUUGGACCAUAAAUACUGTT against Senp5 | 0.051 (inactive)
74 | GGGUGUGCUUCAUAUCAAATT against 2210407C18Rik | 0.812 (inactive)
75 | GGUUUAAUUCUUGUCUUGUTT against Pvt1 | -0.928 (inactive)
76 | GGUCUAUGAAGAGAAGACUTT against Mtres1 | 0.8 (inactive)
77 | CGAAGUGACAAUAAAUCAGTT against Snapc5 | -0.0661 (inactive)
78 | CGGACUCACAGAGCUAAGATT against Tnp2 | 1.56 (inactive)
79 | GGGAUGCUAACAGGUGUCATT against Tkfc | -0.12 (inactive)
80 | CGAGAUGUACCUUGAUACUTT against Idh3a | 1.44 (inactive)
81 | GGAAAUGAAGCAUCUGUAUTT against Txnip | -2.3 (active)
82 | GGAAAAUUACAGAAUUGGATT against Dnali1 | 0.323 (inactive)
83 | GGUUGUAAAGGAAGAGAAGTT against Lyve1 | 0.397 (inactive)
84 | GGUAACCAAAACAAUUCUGTT against Cog8 | -0.00241 (inactive)
85 | GGAGAUGAUUGACCGGCUATT against Epc1 | -1.03 (inactive)
86 | UUUGCUGUCCUUUCUUUCATT against Olfr122 | -1.84 (inactive)
87 | GGUCAUUGGUAGGUCCACUTT against Rusc2 | 0.338 (inactive)
88 | GGUGGCUAAAAGCUCUUCCTT against Odc1 | 1.9 (inactive)

Row | Sequence | z-score
89 | GGUUGUGAAACGAUGCCCUTT against Trp63 | -0.512 (inactive)
90 | GCUGGUUACAUAAAGCUACTT against Slc25a51 | 0.0694 (inactive)
91 | CCACCUUCCUAUGUUUGUATT against Ebf2 | 3.73 (active)
92 | GGCAGUAAGGCUCCAAUCUTT against Tcp10a | -2.1 (active)
93 | GCUCUAGGCCAGAUGUUACTT against Slc13a3 | -0.476 (inactive)
94 | GGAAUAACAGCCUUGUAUUTT against Slc25a15 | -0.145 (inactive)
95 | GGUCAAUUCCCAUACCCUGTT against Tfr2 | -1.23 (inactive)
96 | GGCAAAAAGGGAUGUUACCTT against Map1lc3b | -0.221 (inactive)
97 | CCUUGGGACAAGCAUAUAUTT against Psg25 | 0.901 (inactive)
98 | GGCUGUGUCAUCACCAUCUTT against Acot7 | -1.31 (inactive)
99 | GGUGAGCGUGUAGAGAUGCTT against Fbxo45 | 0.787 (inactive)
100 | GCGGGUUAACUUGUUUGGUTT against Zcwpw1 | 0.525 (inactive)
101 | GCUUUGUUGGGAGUGAAAUTT against Olfr728 | -2.11 (active)
102 | CCAAAGCUAAAACGGGUGGTT against Tppp3 | 0.597 (inactive)
103 | CGCGAUUCAGCUCAUUCUCTT against Slitrk1 | 0.83 (inactive)
104 | GCUUUCAUUAAGUCAGAUCTT against Flvcr2 | 1.16 (inactive)
105 | GCCACCUCCUACCAAAUGUTT against Sprr4 | -1 (inactive)
106 | GGUCAAUUGUCCAUAUGACTT against Tox3 | -2.24 (active)
107 | GGAAGAGGUUAGCAAGCAUTT against Iws1 | 2.27 (active)
108 | CCACUAUCCCACCAAUCACTT against Lypd8 | -1.03 (inactive)
